Measured values taken from PubChem BioAssay (NCI).
About 83,000 compounds went through this panel and 20% of them were active in at least one assay; those are over-represented in the sample as a whole.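 Treatment: one concentration, 48 hours, 96-well format. Scoring: percent growth, with anything below 10 considered active.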 Activity calls are given as the source filed them.

Tests used:
Test in all cases: NCI-60 one-dose screen, 48 h (100 = growth as untreated, 0 = no growth, -100 = all killed)
HCT-15 colon = conditions: 10 µM unless noted
HT29 colon = conditions: 10 µM unless noted
SNB-75 CNS = conditions: 10 µM unless noted
SNB-19 CNS = conditions: 10 µM unless noted
U251 CNS = conditions: 10 µM unless noted
PC-3 prostate = conditions: 10 µM unless noted
UACC-62 melanoma = conditions: 10 µM unless noted
LOX IMVI melanoma = conditions: 10 µM
SK-MEL-28 melanoma = conditions: 10 µM unless noted
SK-MEL-5 melanoma = conditions: 10 µM unless noted

Measured: growth

CC(=O)N1CCN(Cc2ccc3c(NNC(=O)c4cnccn4)nc4cc(F)ccc4n23)CC1
inactive: HCT-15 colon 30.3% | HT29 colon 35.9% | SNB-75 CNS 65.7% | SNB-19 CNS 25.4% | U251 CNS 13.1% | PC-3 prostate 40.9% | LOX IMVI melanoma 10.3% | SK-MEL-28 melanoma 30.4%
active: UACC-62 melanoma 9.03%

COc1ccccc1/C=C/C(=O)c1ccc(OC)c(S(N)(=O)=O)c1
active: HCT-15 colon 7.53% | SNB-75 CNS 8.99% | U251 CNS 5.14% | LOX IMVI melanoma 1.03%
inactive: HT29 colon 18.7% | SNB-19 CNS 27.3% | PC-3 prostate 48.5% | UACC-62 melanoma 44.4% | SK-MEL-28 melanoma 38.7%

NS(=O)(=O)c1ccc(-n2cc(-c3cccc(NC(=O)c4cc(N5CCOCC5)cc(C(F)(F)F)c4)c3)nn2)cc1
active: U251 CNS 7.62%
inactive: HCT-15 colon 105% | HT29 colon 103% | SNB-75 CNS 33.1% | SNB-19 CNS 40.8% | PC-3 prostate 70.6% | UACC-62 melanoma 41.1% | LOX IMVI melanoma 46.8% | SK-MEL-28 melanoma 36.9%

COc1cccc(/C=C/C(=O)c2ccc(OC)c(S(N)(=O)=O)c2)c1
active: HCT-15 colon -7.46% | HT29 colon 4.06% | U251 CNS -31.2% | LOX IMVI melanoma -69.9%
inactive: SNB-75 CNS 20.6% | SNB-19 CNS 27% | PC-3 prostate 48% | UACC-62 melanoma 52.6% | SK-MEL-28 melanoma 60.8%

CN1CCN(Cc2ccc(C(=O)Nc3cccc(C#Cc4cccc5[nH]nc(N)c45)c3)cc2C(F)(F)F)CC1
active: HCT-15 colon -93.9% | HT29 colon -50.3% | SNB-75 CNS -82.5% | SNB-19 CNS -89.7% | U251 CNS -79.2% | PC-3 prostate -22.9% | UACC-62 melanoma -88% | LOX IMVI melanoma -92% | SK-MEL-28 melanoma -97.4%

O=C1N/C(=N\c2nccs2)S/C1=C\C=C/c1ccccc1
inactive: HCT-15 colon 28.1% | HT29 colon 25.5% | SNB-75 CNS 83.5% | SNB-19 CNS 26.6% | PC-3 prostate 46.6% | LOX IMVI melanoma 28.3% | SK-MEL-28 melanoma 18%
active: U251 CNS 8.95% | UACC-62 melanoma -24%

CN1CCN(c2ccc3c(c2)nc(NNC(=O)c2cnccn2)c2cccn23)CC1
inactive: SNB-75 CNS 28.7% | SNB-19 CNS 20% | PC-3 prostate 11.7%
active: HCT-15 colon -51% | HT29 colon 6.95% | U251 CNS -19.1% | UACC-62 melanoma -17.9% | LOX IMVI melanoma -43.8% | SK-MEL-28 melanoma -15%

C=C1CCC2C3(C)COC(c4ccccc4F)OC3CCC2(C)C1CC(O)C1=CCOC1=O (stereo unspecified)
active: HCT-15 colon 9.86% | HT29 colon 8.43%
inactive: SNB-75 CNS 43.9% | SNB-19 CNS 81.5% | U251 CNS 53.4% | PC-3 prostate 36.5% | SK-MEL-5 melanoma 65.8% | UACC-62 melanoma 73.6% | SK-MEL-28 melanoma 47.6%

CCCCSc1nc(Nc2ccc(C(C)=O)cc2)c(C#N)c(-c2ccc(OC)cc2)n1
inactive: HCT-15 colon 74.9% | HT29 colon 78.5% | SNB-75 CNS 93% | SNB-19 CNS 61.8% | U251 CNS 10.2% | PC-3 prostate 90.8% | SK-MEL-5 melanoma 90.1% | UACC-62 melanoma 96.2% | SK-MEL-28 melanoma 91%

CCOc1ccc(-c2c(C#N)c(-c3ccc(Cl)cc3)nc3n[nH]c(-c4ccc(Cl)cc4)c23)cc1OC
inactive: HCT-15 colon 19.6% | HT29 colon 34.2% | SNB-75 CNS 58.5% | SNB-19 CNS 77% | U251 CNS 62.9% | PC-3 prostate 28% | SK-MEL-5 melanoma 28.2% | UACC-62 melanoma 68.5% | SK-MEL-28 melanoma 60.2%

COc1ccc(C(=O)/C=C/c2ccc(Cl)c(Cl)c2)cc1S(N)(=O)=O
active: HCT-15 colon -37.9% | HT29 colon -50.3% | SNB-75 CNS 6.46% | SNB-19 CNS 5.07% | U251 CNS -95.8% | UACC-62 melanoma -4.38% | LOX IMVI melanoma -69% | SK-MEL-28 melanoma -33.7%
inactive: PC-3 prostate 10.1%

COc1ccc(C(=O)/C=C/c2cccc3ccccc23)cc1S(N)(=O)=O
inactive: SNB-75 CNS 51.2% | SNB-19 CNS 10.5% | PC-3 prostate 12.8%
active: HCT-15 colon -65.3% | HT29 colon -39.5% | U251 CNS -93.9% | UACC-62 melanoma -58% | LOX IMVI melanoma -84.2% | SK-MEL-28 melanoma -50.8%

O=C(N/N=C/c1ccc(-c2ccc(O)cc2)s1)c1[nH]c2ccc(Br)cc2c1-c1ccccc1
active: HCT-15 colon 6.81% | HT29 colon -71.4% | SNB-75 CNS -12.7% | PC-3 prostate 7.47% | SK-MEL-5 melanoma 5.31% | UACC-62 melanoma -13.1% | SK-MEL-28 melanoma 1.23%
inactive: SNB-19 CNS 20.2% | U251 CNS 25.7%

CN1CCN(c2ccc(C(=O)/C=C/c3cc(C(F)(F)F)cc(C(F)(F)F)c3)cc2)CC1
active: HCT-15 colon -84.2% | HT29 colon -3.47% | SNB-75 CNS -82.3% | SNB-19 CNS -85% | U251 CNS -94.9% | PC-3 prostate -26.4% | UACC-62 melanoma -85.4% | LOX IMVI melanoma -89.7% | SK-MEL-28 melanoma -96.8%

Cn1nc(C(F)(F)F)cc1-c1cc(Cl)c(COc2ccc(Cl)cc2)c(-c2ccc(Cl)c(C(F)(F)F)c2)c1O
active: HCT-15 colon -39.5% | HT29 colon 6.65% | SNB-75 CNS -22.5% | SNB-19 CNS -11.5% | U251 CNS -24.8% | PC-3 prostate -12.3% | SK-MEL-5 melanoma -74.4% | UACC-62 melanoma -86.1% | SK-MEL-28 melanoma -48.8%

N#Cc1c(-c2ccc(Cl)cc2)nc2n[nH]c(-c3ccc(Cl)cc3)c2c1-c1ccc(C(F)(F)F)cc1
active: HCT-15 colon -47.2% | HT29 colon 0.823% | SNB-75 CNS -17.5% | U251 CNS -33.6% | PC-3 prostate 8.27% | SK-MEL-5 melanoma -84% | UACC-62 melanoma -58.6% | SK-MEL-28 melanoma 1.54%
inactive: SNB-19 CNS 11.3%

Clc1cccc(Cl)c1/C=C/c1cc(/C=C/c2ccc(Br)cc2)c2ccccc2n1
inactive: HCT-15 colon 101% | HT29 colon 105% | SNB-75 CNS 95.9% | SNB-19 CNS 92.5% | U251 CNS 101% | PC-3 prostate 96.2% | SK-MEL-5 melanoma 104% | UACC-62 melanoma 83.5% | SK-MEL-28 melanoma 104%

N#Cc1c(NCc2ccccc2)n[nH]c1Nc1ccccc1
inactive: HCT-15 colon 42.4% | HT29 colon 84.3% | SNB-75 CNS 57.4% | SNB-19 CNS 54.8% | U251 CNS 45.9% | PC-3 prostate 40.1% | UACC-62 melanoma 64.9% | LOX IMVI melanoma 58.4% | SK-MEL-28 melanoma 79.1%

N#Cc1c(-c2ccccc2Cl)cc(-c2c[nH]c3ccccc23)[nH]c1=O
inactive: HCT-15 colon 48.7% | HT29 colon 107% | SNB-75 CNS 25.7% | SNB-19 CNS 69.5% | U251 CNS 67% | PC-3 prostate 72.8% | SK-MEL-5 melanoma 63.8% | UACC-62 melanoma 50.3% | SK-MEL-28 melanoma 65.3%

N#Cc1c(-c2cccc3ccccc23)cc(-c2cccc(OCC(=O)O)c2)[nH]c1=O
inactive: HCT-15 colon 100% | HT29 colon 102% | SNB-75 CNS 73.7% | SNB-19 CNS 97.1% | U251 CNS 103% | PC-3 prostate 91.7% | SK-MEL-5 melanoma 100% | UACC-62 melanoma 90.5% | SK-MEL-28 melanoma 102%

COc1ccc([C@H](C)Nc2nc(Cl)nc3ccccc23)cc1
inactive: HCT-15 colon 56.1% | HT29 colon 28.8% | SNB-75 CNS 93.4% | SNB-19 CNS 60.6% | U251 CNS 74.2% | PC-3 prostate 77.1% | UACC-62 melanoma 47.8% | SK-MEL-28 melanoma 59.9%
active: SK-MEL-5 melanoma 5.57%

O=c1cc(-c2ccccc2)oc2cc(OCCCC[P+](c3ccccc3)(c3ccccc3)c3ccccc3)cc(O)c12
active: HCT-15 colon -94.2% | HT29 colon -65% | SNB-75 CNS -80.7% | SNB-19 CNS -44.5% | U251 CNS -57.4% | PC-3 prostate -87.3% | SK-MEL-5 melanoma -98.4% | UACC-62 melanoma -59.5% | SK-MEL-28 melanoma -98.4%

O=C1Nc2ccc([N+](=O)[O-])cc2C1=Nc1ccccc1
inactive: HCT-15 colon 92.5% | HT29 colon 122% | SNB-75 CNS 101% | SNB-19 CNS 96.6% | U251 CNS 106% | PC-3 prostate 94.4% | UACC-62 melanoma 59.7% | LOX IMVI melanoma 97.2% | SK-MEL-28 melanoma 108%

COc1ccc(C(=O)/C=C/c2ccc(OCc3ccc(F)cc3)c(OC)c2)cc1OC
active: SNB-75 CNS -15%
inactive: HCT-15 colon 10.2% | HT29 colon 10.7% | SNB-19 CNS 15.4% | U251 CNS 10.1% | PC-3 prostate 24% | SK-MEL-5 melanoma 17.8% | UACC-62 melanoma 18.8% | SK-MEL-28 melanoma 46.8%

N#Cc1c(-c2ccc(Br)cc2)nc2n[nH]c(-c3ccc(Br)cc3)c2c1-c1ccc(C(F)(F)F)cc1
active: HCT-15 colon 5.75% | SNB-75 CNS -3.08% | UACC-62 melanoma 0.103%
inactive: HT29 colon 20.6% | SNB-19 CNS 20.5% | U251 CNS 20.7% | PC-3 prostate 14.5% | SK-MEL-5 melanoma 14.3% | SK-MEL-28 melanoma 49.5%

CC1=C(C(=O)OCc2ccccc2)C(c2c(O)cc(O)cc2O)n2c(nc3ccccc32)N1 (stereo unspecified)
inactive: HCT-15 colon 39% | HT29 colon 38.7% | SNB-75 CNS 13% | SNB-19 CNS 59.7% | U251 CNS 42.7% | PC-3 prostate 49.2% | SK-MEL-5 melanoma 53% | UACC-62 melanoma 14.7% | SK-MEL-28 melanoma 60.2%

N#Cc1c(-c2ccc(Br)cc2)nc2n[nH]c(-c3ccc(Br)cc3)c2c1-c1ccc(F)cc1
inactive: HCT-15 colon 98.6% | HT29 colon 87.9% | SNB-75 CNS 94.5% | SNB-19 CNS 102% | U251 CNS 96.7% | PC-3 prostate 89% | SK-MEL-5 melanoma 95.1% | UACC-62 melanoma 87% | SK-MEL-28 melanoma 102%

COc1cc(-c2ccc(/C=N/NC(=O)c3[nH]c4ccc(Br)cc4c3-c3ccccc3)s2)cc(OC)c1OC
inactive: HCT-15 colon 66% | HT29 colon 93.6% | SNB-75 CNS 66.4% | SNB-19 CNS 63.9% | U251 CNS 63.4% | PC-3 prostate 76.5% | SK-MEL-5 melanoma 89.8% | UACC-62 melanoma 84.5% | SK-MEL-28 melanoma 84.1%

C[C@H]1CN(C(=O)c2ccc3c(NNC(=O)c4ccncn4)nc4cc(F)c(F)cc4n23)CCN1
active: UACC-62 melanoma 6.69%
inactive: HCT-15 colon 28.4% | HT29 colon 36.6% | SNB-75 CNS 65.3% | SNB-19 CNS 30.1% | U251 CNS 15.5% | PC-3 prostate 38.7% | LOX IMVI melanoma 12.4% | SK-MEL-28 melanoma 31.1%
